Measurements from PubChem BioAssay.
Active and inactive are the calls of the source.

Experiments:
[1] = small molecules captured by biotinylated probe aFSTL3 – biochemical, small-molecule microarray, fluorescence 635/667, stem cell growth factor project, primary screen (AID 1064); details: higher = more signal;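 note: measures binding of the biotinylated anti-FSTL3 antibody to printed compounds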
[2] = binders from COS7 lysate, DM2A8 probe, primary screen, torsin A project, cell lysate, small-molecule microarray, fluorescence 635/667 (AID 1065); details: higher = more signal, COS7 lysate expressing mutant human TOR1A
[3] = small molecules captured by biotinylated probe aFGF2 – biochemical, small-molecule microarray, fluorescence 635/667, stem cell growth factor project, primary screen (AID 1067); details: higher = more signal;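 note: measures binding of biotinylated aFGF2 protein to printed compounds on slides; z-score merges feature fluorescence and signal-to-noise across triplicate slides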
[4] = small molecules captured by biotinylated probe aFGF10 – biochemical, small-molecule microarray, fluorescence 635/667, stem cell growth factor project, primary screen (AID 1071); details: higher = more signal;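 note: score merges 667 nm spot intensity and signal to noise from triplicate slides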
[5] = target: Neurogenic locus notch homolog protein 2 (Homo sapiens) (UniProt Q04721); experiment: small molecules binding Notch2 protein – biochemical, small-molecule microarray, 635 nm fluorescence, stem cell growth factors, primary screen (AID 1073); details: higher = more signal
Neurogenic locus notch homolog protein 2 (Homo sapiens), sequence (Q04721 whole entry, looked up, canonical isoform): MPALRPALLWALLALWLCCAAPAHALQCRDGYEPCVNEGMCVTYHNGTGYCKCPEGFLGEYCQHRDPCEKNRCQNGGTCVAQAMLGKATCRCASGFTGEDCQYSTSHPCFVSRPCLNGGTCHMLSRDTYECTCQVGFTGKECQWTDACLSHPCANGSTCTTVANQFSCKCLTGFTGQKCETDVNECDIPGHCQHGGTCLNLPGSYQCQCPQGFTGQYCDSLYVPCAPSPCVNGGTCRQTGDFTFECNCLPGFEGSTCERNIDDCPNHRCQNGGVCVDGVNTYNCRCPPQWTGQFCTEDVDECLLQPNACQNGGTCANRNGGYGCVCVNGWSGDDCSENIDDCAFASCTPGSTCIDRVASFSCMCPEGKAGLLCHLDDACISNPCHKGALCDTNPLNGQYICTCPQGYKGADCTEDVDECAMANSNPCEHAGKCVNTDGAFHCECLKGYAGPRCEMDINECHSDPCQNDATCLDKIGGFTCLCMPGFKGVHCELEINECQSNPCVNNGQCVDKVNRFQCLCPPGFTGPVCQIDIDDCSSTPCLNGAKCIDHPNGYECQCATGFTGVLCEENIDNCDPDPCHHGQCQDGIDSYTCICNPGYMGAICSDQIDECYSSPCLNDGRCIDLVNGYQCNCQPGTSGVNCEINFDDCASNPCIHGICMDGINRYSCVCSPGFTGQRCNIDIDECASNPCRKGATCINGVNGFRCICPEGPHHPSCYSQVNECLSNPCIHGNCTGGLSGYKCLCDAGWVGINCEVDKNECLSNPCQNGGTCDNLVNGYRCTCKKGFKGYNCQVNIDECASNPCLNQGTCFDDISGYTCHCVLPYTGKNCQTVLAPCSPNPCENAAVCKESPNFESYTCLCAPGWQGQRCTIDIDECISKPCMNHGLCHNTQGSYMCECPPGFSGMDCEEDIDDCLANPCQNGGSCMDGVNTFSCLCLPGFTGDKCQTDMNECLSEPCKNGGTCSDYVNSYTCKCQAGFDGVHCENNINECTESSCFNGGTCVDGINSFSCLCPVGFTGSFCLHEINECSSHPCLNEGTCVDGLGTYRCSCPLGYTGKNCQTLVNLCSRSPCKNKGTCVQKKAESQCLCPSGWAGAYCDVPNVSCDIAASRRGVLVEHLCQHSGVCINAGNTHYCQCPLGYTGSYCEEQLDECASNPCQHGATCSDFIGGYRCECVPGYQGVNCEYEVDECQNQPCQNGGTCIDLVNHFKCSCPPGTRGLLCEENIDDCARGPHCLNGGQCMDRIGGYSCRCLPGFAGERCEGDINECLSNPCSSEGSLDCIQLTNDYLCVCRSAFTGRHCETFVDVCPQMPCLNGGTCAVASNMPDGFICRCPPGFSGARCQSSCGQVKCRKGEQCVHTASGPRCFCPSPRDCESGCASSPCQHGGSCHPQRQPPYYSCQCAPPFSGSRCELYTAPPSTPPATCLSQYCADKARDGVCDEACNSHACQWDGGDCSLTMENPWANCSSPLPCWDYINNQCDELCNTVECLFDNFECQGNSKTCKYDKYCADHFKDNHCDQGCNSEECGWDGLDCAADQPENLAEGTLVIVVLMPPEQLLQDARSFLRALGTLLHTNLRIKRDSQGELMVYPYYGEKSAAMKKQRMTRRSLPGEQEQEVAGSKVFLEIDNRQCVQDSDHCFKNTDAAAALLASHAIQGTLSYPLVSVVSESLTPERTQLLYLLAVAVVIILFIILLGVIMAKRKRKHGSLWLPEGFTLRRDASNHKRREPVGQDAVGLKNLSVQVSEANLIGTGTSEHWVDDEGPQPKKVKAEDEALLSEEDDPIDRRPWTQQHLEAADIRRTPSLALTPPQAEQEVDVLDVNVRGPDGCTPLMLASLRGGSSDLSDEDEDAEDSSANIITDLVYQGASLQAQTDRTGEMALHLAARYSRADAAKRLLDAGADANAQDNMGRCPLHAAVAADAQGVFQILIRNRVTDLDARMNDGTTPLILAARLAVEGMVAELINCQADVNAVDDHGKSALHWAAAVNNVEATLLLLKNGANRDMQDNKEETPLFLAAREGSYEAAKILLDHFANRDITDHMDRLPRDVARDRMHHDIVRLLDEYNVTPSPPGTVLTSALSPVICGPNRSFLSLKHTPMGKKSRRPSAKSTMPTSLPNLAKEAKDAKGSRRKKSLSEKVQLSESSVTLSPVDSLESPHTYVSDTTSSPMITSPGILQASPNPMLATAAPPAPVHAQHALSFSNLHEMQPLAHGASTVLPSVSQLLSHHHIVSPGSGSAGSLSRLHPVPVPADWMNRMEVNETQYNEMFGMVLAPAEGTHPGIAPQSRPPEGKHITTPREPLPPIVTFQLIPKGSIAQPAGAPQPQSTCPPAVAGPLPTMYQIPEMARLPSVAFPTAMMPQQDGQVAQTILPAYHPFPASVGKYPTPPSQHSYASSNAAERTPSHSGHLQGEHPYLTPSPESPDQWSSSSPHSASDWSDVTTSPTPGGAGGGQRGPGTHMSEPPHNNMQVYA

[6] = target: Pro-neuregulin-1, membrane-bound isoform (Homo sapiens) (UniProt Q02297); experiment: small molecules binding neuregulin-1 protein – biochemical, small-molecule microarray, fluorescence 635/667, psychiatric disease protein project, primary screen (AID 1075); details: NRG1 binding, 635 nm fluorescence, higher = more signal;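 note: score combines 667 nm spot fluorescence with signal to noise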
Pro-neuregulin-1, membrane-bound isoform (Homo sapiens), sequence (Q02297 whole entry, looked up, the tested form may be a part, canonical isoform): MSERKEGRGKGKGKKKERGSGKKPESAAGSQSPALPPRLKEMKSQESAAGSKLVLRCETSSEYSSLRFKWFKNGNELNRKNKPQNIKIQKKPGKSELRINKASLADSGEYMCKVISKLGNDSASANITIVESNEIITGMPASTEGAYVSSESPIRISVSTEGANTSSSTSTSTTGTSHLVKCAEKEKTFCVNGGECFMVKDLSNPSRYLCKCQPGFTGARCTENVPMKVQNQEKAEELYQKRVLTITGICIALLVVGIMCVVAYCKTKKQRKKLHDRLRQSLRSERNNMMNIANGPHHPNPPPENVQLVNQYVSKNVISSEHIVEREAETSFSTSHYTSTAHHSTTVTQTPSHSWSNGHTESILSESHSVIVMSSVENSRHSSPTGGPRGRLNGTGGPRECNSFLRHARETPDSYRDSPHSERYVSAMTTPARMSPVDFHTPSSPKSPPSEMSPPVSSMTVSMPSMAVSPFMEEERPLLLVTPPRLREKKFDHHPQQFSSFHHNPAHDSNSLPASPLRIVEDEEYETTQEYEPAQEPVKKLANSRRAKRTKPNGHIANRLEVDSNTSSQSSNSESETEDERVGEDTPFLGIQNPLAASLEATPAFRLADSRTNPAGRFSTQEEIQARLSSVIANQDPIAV

[7] = system: Neuregulin-1 EGF-like domain; experiment: small molecules binding NRG1 EGF domain – biochemical, small-molecule microarray, 635 nm fluorescence, primary screen (AID 1081); details: higher = more signal;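 note: binding of the protein to compounds printed on small-molecule microarray slides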
[8] = FRG1 expression reporter modulators in myotubes – cell-based, C2C12 myotubes, firefly/Renilla luciferase, luminescence, FRG1 inhibition for FSHD, primary screen (AID 1084); details: FRG1 promoter luciferase, higher = more signal, called active from +8 up or from −8 down
[9] = small molecules captured by biotinylated probe aFST – biochemical, small-molecule microarray, fluorescence 635/667, stem cell growth factor project, primary screen (AID 1086); details: higher = more signal;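 note: score merges 667 nm fluorescence with signal-to-noise of each printed compound spot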
[10] = binders of probe aHhip on microarray, primary screen, stem cell growth factor project, biochemical, small-molecule microarray, fluorescence 635/667 (AID 1087); details: higher = more signal;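 note: score merges spot fluorescence at 667nm with spot signal to noise ratio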
[11] = system: PRMT1 (protein arginine N-methyltransferase 1); experiment: small molecules binding arginine methyltransferase PRMT1 – biochemical, small-molecule microarray, 635 nm fluorescence, primary screen (AID 1088); details: higher = more signal;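 note: binding of Prmt1 protein to compounds spotted on small-molecule microarray slides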
[12] = growth effects on S. cerevisiae YJM789 – YJM789 clinical isolate, OD600, 24 h, basal, primary screen (AID 1089); details: higher = more signal, called active from +8 up or from −8 down;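 note: growth of clinical yeast isolate S. cerevisiae YJM 789 seeded 1000 cells per well; test concentration not given here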
[13] = S. pombe growth modifiers, basal conditions – strain 972, OD600, 24 h, no modulator, primary screen (AID 1090);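 note: basal condition with compound alone and no growth modifier present; test concentration not given here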; details: S. pombe 972 growth, higher = more signal, called active from +8 up or from −8 down
[14] = budding yeast growth modifiers under rapamycin – strain BY4716, OD600, 96 h, primary screen (AID 1091); note: test concentration not given here; details: S. cerevisiae BY4716 + rapamycin, higher = more signal, called active from +8 up or from −8 down
[15] = target: Torsin-1A-interacting protein 2 (Homo sapiens) (UniProt Q8NFQ8); experiment: small molecules binding lysate-expressed LULL1 – cell lysate, human LULL1 lysate, 635/667 nm fluorescence, primary screen (AID 1092); details: small-molecule microarray, hLULL1 lysate binding, 635 nm fluorescence; higher = more signal;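 note: probe is lysate of COS7 cells overexpressing human LULL1; score merges per-feature 667 nm fluorescence with signal-to-noise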
Torsin-1A-interacting protein 2 (Homo sapiens), sequence (Q8NFQ8 whole entry, looked up): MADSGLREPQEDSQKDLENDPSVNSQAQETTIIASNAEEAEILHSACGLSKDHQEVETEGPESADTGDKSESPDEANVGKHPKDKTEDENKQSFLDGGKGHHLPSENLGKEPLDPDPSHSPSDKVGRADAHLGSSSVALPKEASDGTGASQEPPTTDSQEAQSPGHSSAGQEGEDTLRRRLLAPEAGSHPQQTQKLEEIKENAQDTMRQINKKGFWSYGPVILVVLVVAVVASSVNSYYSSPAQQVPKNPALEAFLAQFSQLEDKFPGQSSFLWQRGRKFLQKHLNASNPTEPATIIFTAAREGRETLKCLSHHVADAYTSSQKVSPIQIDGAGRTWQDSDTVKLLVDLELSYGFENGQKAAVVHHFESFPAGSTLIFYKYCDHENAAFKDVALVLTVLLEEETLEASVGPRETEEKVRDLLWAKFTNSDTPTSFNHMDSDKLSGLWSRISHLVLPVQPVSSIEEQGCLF

[16] = optical density change of DRC41 E. coli – strain DRC41, OD650, 24 h, E. coli filamentation project, primary screen (AID 1093);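 note: MC1000 strain lacking acrAB efflux and sulA so SOS filamentation is blocked; test concentration not given here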; details: E. coli DRC41 growth, higher = more signal, called active from +8 up or from −8 down
[17] = probe aLefty2 binding to arrayed compounds – biochemical, biotinylated probe, 635/667 nm fluorescence, primary screen (AID 1094); details: small-molecule microarray, higher = more signal;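 note: score merges spot fluorescence near 667 nm with spot signal-to-noise ratio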
[18] = system: Noggin (protein binding on small-molecule microarray); experiment: small molecules binding Noggin protein – biochemical, 635/667 nm fluorescence, primary screen (AID 1095); details: 635 nm fluorescence, higher = more signal;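 note: score merges 667 nm feature fluorescence with signal to noise over triplicate slides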
[19] = target: Neurogenic locus notch homolog protein 3 (Homo sapiens) (UniProt Q9UM47); experiment: small molecules binding NOTCH3 protein – biochemical, 635/667 nm fluorescence, primary screen (AID 1096); details: small-molecule microarray, 635 nm fluorescence, higher = more signal
[20] = probe aEGFR binding to arrayed compounds – biochemical, biotinylated probe, 635/667 nm fluorescence, primary screen (AID 1097); details: small-molecule microarray, higher = more signal;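 note: probe is a biotinylated anti-EGFR antibody binding compounds printed on slides; score combines fluorescence near 667 nm and signal to noise of each spot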

| SMILES | composite z-score [1] | composite z-score [2] | composite z-score [3] | composite z-score [4] | composite z-score [5] | composite z-score [6] | composite z-score [7] | z-score [8] | composite z-score [9] | composite z-score [10] | composite z-score [11] | z-score [12] | z-score [13] | z-score [14] | composite z-score [15] | z-score [16] | composite z-score [17] | composite z-score [18] | composite z-score [19] | composite z-score [20] |
| --- | --- | --- | --- | --- | --- | --- | --- | --- | --- | --- | --- | --- | --- | --- | --- | --- | --- | --- | --- | --- |
| CCCCCCc1nc(Cc2cc(OC)c(OC)c(OC)c2)c(C)c2c1[Si](C(C)C)(C(C)C)OC2 | -0.491 | 0.0293 | -0.0328 | -0.0482 | -0.0366 | -0.186 | 0.105 | -0.474 (inactive) | -0.0696 | -0.274 | 0.829 | -0.42 (inactive) | -1.61 (inactive) | -0.0746 (inactive) | 0.377 | 1.59 (inactive) | -0.0487 | -0.0156 | -0.143 | 0.0172 |
| CN1C(=O)C2CC=C(C3=CCO[C@@H]3[C@H]3CCCN3S(=O)(=O)c3ccccc3[N+](=O)[O-])CC2C1=O (stereo not given in full) | 0.895 | -0.216 | -0.166 | 0.114 | -0.456 | 0.789 | -0.132 | -0.869 (inactive) | 0.0699 | 0.0373 | 0.0659 | -0.0649 (inactive) | -0.706 (inactive) | -0.0153 (inactive) | 0.283 | -0.66 (inactive) | -0.203 | -0.194 | 0.01 | -0.171 |
| C=CCOC(=O)[C@H]1[C@@H]2C(=O)O[C@@H](c3ccccc3)[C@@H](c3ccccc3)N2[C@@H](c2ccc(OCCOC(=O)[C@H]3C[C@H]4C(=O)NCC(=O)N4[C@H]3c3ccc(O)cc3)cc2)[C@]12C(=O)Nc1ccccc12 | 0.924 | 0.933 | -0.0355 | 0.738 | 1.2 | 1.57 | 1.33 | 0.575 (inactive) | 0.389 | 0.49 | 1.48 | 1.71 (inactive) | 1.61 (inactive) | 4.1 (inactive) | 2.58 | -0.0665 (inactive) | 0.0337 | 1.22 | 1.09 | 0.0656 |
| CC(C)C(=C=CC[C@H](O)c1cccc(OCCO)c1)C[C@H](O)c1ccccn1 | -0.242 | -0.243 | -0.166 | 0.016 | -0.0938 | -0.272 | 1.05 | -0.29 (inactive) | -0.0565 | -0.0645 | 1.21 | 0.262 (inactive) | 0.317 (inactive) | -0.647 (inactive) | 1.55 | 0.879 (inactive) | -0.143 | 0.731 | 0.403 | -0.157 |
| C=C[C@@H](CO)NS(=O)(=O)c1ccc(Br)cc1 | 0.265 | -0.066 | -0.22 | -0.426 | -1.14 | -0.361 | -0.14 | -1.84 (inactive) | -0.257 | -0.156 | -0.635 | -3.08 (inactive) | -3.63 (inactive) | -1.27 (inactive) | -0.361 | 3.54 (inactive) | -0.24 | -0.275 | -1.85 | -0.164 |
| Cc1ccc(S[C@]2(C(=O)NCc3ccccc3)CC(=O)N(Cc3ccccc3C(F)(F)F)[C@@H]2c2ccc(CO)cc2I)cc1 | 0.412 | -0.135 | -0.106 | -0.655 | -0.717 | 1.56 | 0.472 | -0.701 (inactive) | -0.319 | -0.251 | 1.3 | -1.53 (inactive) | -4.08 (inactive) | 0.899 (inactive) | 1.93 | 0.322 (inactive) | -0.0593 | -0.86 | -0.582 | -0.282 |
| C=C(COC)C(=O)CC[C@H](OC(C)=O)c1ccccc1OCCO | -0.0661 | 0.697 | -0.167 | 0.484 | -0.987 | -0.493 | 0.355 | -0.0831 (inactive) | -0.215 | -0.0994 | 1.39 | 0.556 (inactive) | -2.58 (inactive) | -0.401 (inactive) | -0.323 | 1.32 (inactive) | -0.166 | 0.985 | 0.367 | -0.262 |
| COC(=O)C[C@H]1O[C@]2(C(=O)N(C)c3ccccc32)[C@@H](C)[C@@H]1[Si](C)(C)c1ccccc1 | -0.486 | 0.0686 | -0.0767 | 0.351 | 0.731 | 0.033 | 0.854 | -2.11 (inactive) | 0.333 | 0.357 | 1.17 | -4.03 (inactive) | -5.37 (inactive) | -2.45 (inactive) | 0.687 | 0.23 (inactive) | 0.0718 | 1.23 | 1.08 | -0.0675 |
| COC(=O)C1=CC(CCCO)=CC(c2ccc(CN3CCCC3)cc2)N(C)C=C1C(=O)OC (stereo not given) | 0.114 | 1.34 | 0.0755 | 1.21 | 1.13 | 1.93 | 1.18 | 0.48 (inactive) | 0.989 | -0.219 | 0.853 | -0.512 (inactive) | 0.0939 (inactive) | -0.19 (inactive) | 3.4 | 0.0791 (inactive) | 0.0723 | -0.2 | 0.276 | 0.0816 |
| C=C(COC)C(=O)CC[C@@H](OC(=O)c1ccccc1-c1ccccc1C(=O)O)c1ccccc1OCCO | -0.167 | 2.13 | -0.0543 | 1.27 | 0.468 | -0.189 | 1.12 | 0.896 (inactive) | -0.168 | -0.236 | 1.37 | -1.4 (inactive) | -1.95 (inactive) | -1.12 (inactive) | -0.225 | -0.434 (inactive) | -0.122 | 0.641 | 0.586 | -0.184 |
